From PubChem BioAssay
LASV entry inh: qHTS for Inhibitors of binding or entry into cells for Lassa Virus. actives 1.2% (n = 300,000). AID 540256, 2011. Potency, µM (titrated, usually from 37.9 µM), for inactives: at the highest dose activity change, negative = inhibition, hits mostly inhibitors. Lassa virus pseudotype entry inhibition, cell reporter; calls by dose curve; tested in HEK293 cells; further: potency means the concentration at half of the fitted maximal effect; nearly all actives have a fitted effect of over 50% in size
Marburg entry inh: qHTS for inhibitors of binding or entry into cells for Marburg Virus; AID 540276, 2011; Marburg virus pseudotyped entry inhibition, cell reporter; Potency, µM (titrated, usually from 37.8 µM), for the others: at the top dose activity change, negative = inhibition, hits mostly inhibitors; actives 1.8% (n = 300,000); calls by dose curve; tested in HEK293 cells; further: potency means the concentration at half of the fitted maximal effect
HCMV antiviral: qHTS Assay for inhibitors of the human cytomegalovirus (HCMV); HFF cells, HCMV-luciferase reporter, 72 h; active compounds read low; activity change, negative = inhibition, % at 57.5 µM; actives 4.5% (n = 410,000); in the data active means activity change below about -60%; inconclusive means no clear call, values can overlap the other calls; inactive means above about -39%
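Luciferase read-out from HCMV-luciferase-infected HFFs (MOI 1 PFU/cell) 72 h post infection at 37C; compounds added after 16 h cell attachment; activity normalized between buffer-only basal and Salinomycin (10uM) inhibitor controls.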
HCV inhibitor: qHTS Assay for Inhibitors of Hepatitis C Virus (HCV). Huh7.5.1 HCVcc-Cre infection, luciferase reporter, 44 h. Potency, µM (doses to about 41.8 µM), for the others: at the highest dose activity change, negative = inhibition, most hits filed as inhibitors. actives 3.4% (n = 340,000). AID 651820, 2012; active means well fitted inhibition curve with a large enough effect; inconclusive means small, poorly fitted or top-dose-only effect, or another doubt; inactive means no such curve, though single readings can be large or run the other way; further: potency means the concentration at half of the fitted maximal effect
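Whole-lifecycle infectious HCVcc-Cre system; cells 1,000/well, compound then virus (~0.5 moi) added 4 h after plating, 44 h culture. Luciferase read 15 sec following 15 min substrate incubation, room temp.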
FMDV inh: High Throughput Screening for Foot and Mouth Disease Virus Antivirals | FMDV antiviral cell-based qHTS | Potency, µM (doses to about 57.9 µM), for inactives: at the highest dose activity change, negative = inhibition, most hits filed as inhibitors | actives 1.2% (n = 410,000); calls by dose curve; tested in HEK293T cells; further: read-out not given here; potency means the concentration at half of the fitted maximal effect; nearly all actives have a fitted effect of over 45% in size
* = called active by the depositor; ? = inconclusive; / = not tested or not shown; + = active, no number; [ ] = remark or other dose. A selection: hits, their analogues and other compounds. The true share with any hit is near 7.9%. On the % scale 0 is the no-effect control and ±100 the full control effect.

SMILES | LASV entry inh | Marburg entry inh | HCMV antiviral | HCV inhibitor | FMDV inh
CSc1ncccc1C(=O)Nc1cccc(S(=O)(=O)N(C)c2ccccc2)c1 | / | / | -15 | ? | -22%
CN(C)c1ccc(-c2nc(-c3ccncc3)no2)cc1[N+](=O)[O-] | 16%[46.1 µM] | 7%[46.1 µM] | 72 | / | -10%
O=S(=O)(c1ccc(-c2csc(-c3cccnc3)n2)cc1)N1CCCCC1 | -3% | ? | -62* | ? | ?
COc1ccc2oc(C(=O)N(C)CCOc3ccccc3)c(C)c2c1 | ? | 10% | 42 | -5% | -13%
O=C(CN1CCN(CC(=O)c2ccc(Cl)cc2)CC1)c1ccc(Cl)cc1 | 20% | -1% | 48 | 15% | 10%
O=C(OCCCc1cc2ccccc2c(=O)o1)c1ccc2c(c1)OCO2 | / | / | -12 | -4% | 1%
CCOC(=O)Cc1ccc(NC(=O)n2ncc3c(C)cccc32)cc1 | / | 0%[46.1 µM] | -74* | / | 21%
Cc1ccc(-c2nnc(Nc3ccc(O)cc3)c3ccccc23)cc1S(=O)(=O)NC(C)(C)CO | 12%[46.1 µM] | 24%[46.1 µM] | ? | / | 33%
O=S(=O)(Nc1nc2ccccc2nc1Nc1ccc2c(c1)OCO2)c1ccc(F)cc1 | -28% | ? | -5 | ? | -17%
CCC(=O)N1CCN(c2ccc(NC(=O)COc3ccccc3Cl)cc2)CC1 | ? | ? | ? | 11µM* | 32µM*
NC(=O)CC(NC(=O)c1ccccc1)c1ccc(NCc2ccccc2)c([N+](=O)[O-])c1 (stereo not given) | / | / | 5 | 10µM* | -9%
CCOc1ccc(N)c(SSc2cc(OCC)ccc2N)c1 | / | / | -98* | -27% | 11%
CCN1CCc2c(OCC(=O)N3CCc4ccccc43)cccc2C1=O | / | / | -17 | / | /
CCOC(=O)Cn1c2c(c(=N)c3c1CCC3)CCCC2 | -19% | -3% | ? | 6% | -15%
COc1ccc(S(=O)(=O)Nc2ccc3c(c2)C(=O)N([C@@H](C)CO)C[C@H](C)[C@H](CN(C)S(=O)(=O)c2ccc(F)cc2)O3)cc1 | / | / | -10 | -2% | -16%
CC(C)CCC(C)N=Cc1c(O)n(Cc2ccccc2)c(=O)c2ccccc12 (stereo not given) | -10% | 13µM* | 7 | 7% | -5%
COc1ccc(N/C=C/C(=O)c2cc(OC)c(OC)c(OC)c2)cc1 | -26%[46.1 µM] | ? | -80* | 20% | 13%
O=C1/C(=C/c2ccccc2)CCc2ccc(Cl)nc21 | ? | ? | -63* | ? | 35µM*
O=C(CSc1nc2ccccc2c2nc(-c3ccccc3)nn12)Nc1ccc(F)cc1 | 12%[46.1 µM] | / | + | / | 14%
Cc1ccc(NC(=O)c2nnn(CC(=O)Nc3ccccc3)c2N)cc1C | -17% | 11µM* | -12 | ? | -1%
COC(=O)CSc1nc2ccc(NC(=O)c3ccccc3C(=O)N3CCOCC3)cc2s1 | -2% | -2% | -64* | 3% | -17%
CCN(CC)CCN(Cc1cc2cccc(C)c2[nH]c1=O)C(=S)Nc1ccccc1 | 7% | ? | -24 | ? | -18%
COc1ccccc1NC(=O)c1ccccc1NS(=O)(=O)c1cccs1 | -5%[46.1 µM] | 0%[46.1 µM] | 5 | 10% | -18%
COc1ccc(-n2c(SCC(=O)NCc3ccccc3)nc3n[nH]c(C)c3c2=N)cc1 | ? | / | 2 | / | -28%
COCCNC(=O)CSc1nnc(NC(=O)C2CC(=O)N(c3ccccc3OC)C2)s1 (stereo not given) | 11% | 3% | -28 | -16% | -24%
SMILES | LASV entry inh | Marburg entry inh | HCMV antiviral | HCV inhibitor | FMDV inh
COC(=O)C1=C(C)N(Cc2ccccc2)C(=O)NC1c1cccc(F)c1 (stereo not given) | / | 3%[14.2 µM] | / | / | /
OC(COc1ccc(F)cc1)CN1CCN(CC(O)COc2ccc(F)cc2)CC1 (stereo not given) | -11%[46.1 µM] | ? | 5 | 32µM* | 1%
CCc1nc2c(OCc3ccc(Cl)cc3)cccn2c1N(C)C(=O)c1ccco1 | / | / | -77* | / | 28µM*
CN(C)CC/C=C1\c2ccc(F)cc2Sc2cc(F)c(Cl)cc21 | / | / | -108* | 13µM* | ?
Cc1cc(Cl)nc2c(C(C)C)cccc12 | 17% | 5% | -36 | -6% | -10%
CCCCSCCCNC(=O)c1cn(CC)c2ccc(S(=O)(=O)N(C)C3CCCCC3)cc2c1=O | 1%[46.1 µM] | -20%[46.1 µM] | -3 | / | 12%
Cc1ccc(O)c(C(=O)c2cnc3c(c2)COc2ccccc2-3)c1 | 5% | 20%[46.1 µM] | -66* | 10µM* | -28%
